BLM inh: qHTS Assay for Inhibitors of Bloom's syndrome helicase (BLM); RecQ-like DNA helicase BLM (Homo sapiens), P54132; recombinant BLM DNA unwinding, fluorescence dequenching; Potency, µM (highest dose often 56.1 µM), inactives show at the highest dose activity change, negative = inhibition, hits mostly inhibitors; actives 0.2% (n = 350,000); AID 2528, 2010;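 also: plate controls were vehicle for no effect and no enzyme for full effect; nearly all actives have a fitted effect of over 35% in size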
RECQ1 helicase: qHTS Assay for Inhibitors of RecQ-Like Dna Helicase 1 (RECQ1). actives 0.54% (n = 240,000). ATP-dependent DNA helicase Q1 (Homo sapiens), P46063. RECQ1 DNA unwinding, red fluorescence kinetic read. Potency, µM (titrated, usually from 57.3 µM), without a hit: at the highest dose activity, negative = inhibition, actives largely listed as inhibitors;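 also: plate controls were vehicle for no effect and no enzyme for full effect; nearly all actives have a fitted effect of over 30% in size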
Target sequence (P46063 whole entry, looked up): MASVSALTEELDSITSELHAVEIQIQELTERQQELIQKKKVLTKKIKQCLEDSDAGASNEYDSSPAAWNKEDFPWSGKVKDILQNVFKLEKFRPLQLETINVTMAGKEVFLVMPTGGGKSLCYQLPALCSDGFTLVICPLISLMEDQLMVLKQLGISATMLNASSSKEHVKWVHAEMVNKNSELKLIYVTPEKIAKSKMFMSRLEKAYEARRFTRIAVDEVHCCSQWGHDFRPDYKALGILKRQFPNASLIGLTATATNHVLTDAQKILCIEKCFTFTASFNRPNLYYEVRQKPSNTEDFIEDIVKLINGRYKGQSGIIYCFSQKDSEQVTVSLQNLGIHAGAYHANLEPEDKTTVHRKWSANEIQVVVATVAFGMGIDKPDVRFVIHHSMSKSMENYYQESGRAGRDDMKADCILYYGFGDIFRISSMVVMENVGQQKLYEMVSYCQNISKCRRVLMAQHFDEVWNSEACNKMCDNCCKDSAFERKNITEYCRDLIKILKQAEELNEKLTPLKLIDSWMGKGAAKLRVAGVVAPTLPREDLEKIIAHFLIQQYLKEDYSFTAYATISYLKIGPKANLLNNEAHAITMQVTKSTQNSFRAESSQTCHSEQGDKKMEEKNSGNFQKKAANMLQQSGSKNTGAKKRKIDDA
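50 nM RECQ1T1 preincubated 15 min with compound in Tris pH 8.0 buffer with MgCl2, DTT, Tween-20 and 2.5 ug/ml poly(dI-dC); started with 200 nM TAMRA/BHQ-2 forked duplex and 2 mM ATP. Unwinding read as fluorescence (525/598 nm), two reads 2 h apart.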
APE1 inh: qHTS Assay for Inhibitors of the Human Apurinic/apyrimidinic Endonuclease 1 (APE1); DNA repair nuclease/redox regulator APEX1 (Homo sapiens), P27695; recombinant APE1, TAMRA/BHQ-2 abasic DNA cleavage fluorescence; actives 0.35% (n = 350,000); Potency, µM (doses to about 65.8 µM), for the others: at the highest dose activity change, negative = inhibition, most hits filed as inhibitors;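 also: plate controls were vehicle for no effect and reference inhibitor for full effect; nearly all actives have a fitted effect of over 55% in size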
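Incision of a quenched TAMRA/BHQ-2 THF abasic-site duplex (50 nM) by 0.75 nM APE1, after 15 min compound preincubation, measured as fluorescence increase over three 60 s reads. Values normalized to buffer, DMSO and NSC13755 control wells.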
Tb PGK inh: qHTS Assay to Find Inhibitors of Phosphoglycerate Kinase. AID 602233, 2012. Phosphoglycerate kinase, glycosomal (Trypanosoma brucei brucei), P07378. Potency, µM (top dose mostly 57.5 µM), inactives show at the top dose activity change, negative = inhibition, usual class: inhibitors. PGK/GAPDH coupled, Kinase-Glo luminescence, 60 min. actives 0.043% (n = 380,000); also: % is scaled to controls: 0 for no effect and ±100 for the full control effect; nearly all actives have a fitted effect of over 60% in size
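Recombinant glycosomal PGK reaction used 1,3-bisphosphoglycerate generated in-well by GAPDH (100nM final) in 100mM TEA pH 7.6, 5mM MgCl2, 0.01% Tween-20. After 60 minutes at room temperature, ATP was read by Kinase-Glo Plus luminescence end-point.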
GLS inh: qHTS for Inhibitors of Glutaminase (GLS); Glutaminase kidney isoform, mitochondrial (Homo sapiens), O94925; GLS enzymatic activity, qHTS titration; Potency, µM (highest dose often 45.5 µM), inactives show top-dose activity change, negative = inhibition, usual class: inhibitors; actives 0.21% (n = 410,000); AID 624170, 2012; also: % is scaled to controls: 0 for no effect and ±100 for the full control effect
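Enzyme dispensed in phosphate buffer (45 mM, pH 8.2, 0.02% Tween-20), compounds pinned in, then 1 mM L-glutamine solution and the glutamate oxidase–HRP–Amplex Red mix added; fluorescence read immediately and again after 30 min at room temperature.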
FEN1 inh-1: qHTS Assay for the Inhibitors of Human Flap endonuclease 1 (FEN1); P39748; Recombinant FEN1 flap cleavage, fluorescence, 15 min; Potency, µM (series often up to 114 µM), for inactives: at the top dose activity change, negative = inhibition, actives largely listed as inhibitors; actives 0.35% (n = 390,000); AID 588795, 2011; also: % is scaled to controls: 0 for no effect and ±100 for the full control effect; nearly all actives have a fitted effect of over 65% in size
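Potency values derive from four-parameter Hill fits of normalized qHTS data. The reaction used 10 nM FEN1 preincubated 15 min at room temperature with compound, then 50 nM DNA substrate, read at 0 and 15 min.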
FEN1 inh-2: qHTS Assay for the Inhibitors of FEN1: Confirmatory Assay for Cherry-picked Compounds; shares compounds with FEN1 inh-1; FEN1 flap cleavage, TAMRA/BHQ2 fluorogenic DNA substrate; Potency, µM, usual class: inhibitors; actives 79% (n = 880); AID 720498, 2013; also: nearly all actives have a fitted effect of over 60% in size
Numbers without * were called inactive; i = inactive; ? = inconclusive; nt = no result given; [ ] = remark or other dose. Compounds with a hit are over-represented: about 0.86% of the library has one in this group of screens. Calls follow the shape of the dose curve; as a rule, active = well fitted curve in the direction sought with a large enough effect; inconclusive = small, poorly fitted or top-dose-only effect, or another doubt; inactive = no such curve, though single readings can be large; an effect the other way counts as inactive or inconclusive. Potency is read from the fitted curve at half-maximal effect.

SMILES	BLM inh	RECQ1 helicase	APE1 inh	Tb PGK inh	GLS inh	FEN1 inh-1	FEN1 inh-2
CCOc1cc(/C=C2\SC(=S)N(NC(=O)c3cccnc3)C2=O)ccc1O	-7%	18µM*	?	-17%	5%	?	85*
COc1cc2cc(-c3ccc(O)cc3O)nc(C)c2cc1OC	-15%	nt	-6%	i	3%	?	?
O=C(O)c1cc(N/N=C/c2ccc(-c3ccccc3)cc2)ccc1Cl	-7%	nt	-10%	nt	?	5%	nt
CC(=O)Nc1sc2c(c1-c1cc3ccccc3o1)CCNC2	nt	nt	nt	nt	nt	nt	34*
CCOC(=O)c1cccc(-n2c(C)nc3ccccc3c2=O)c1	2%	i	-5%	-2%	7%	10%	nt
CCOc1cc(/C=C2/C(=O)N(c3ccccc3)N=C2C)ccc1OC(=O)c1ccco1	-4%	-1%	-9%	-6%	-24%	-22%	nt
CN1\C(=C/C=C/C=C/C=[N+](C)C)C(C)(C)c2ccccc21	28µM*	25µM*	?	?	-14%	89µM*	85*
CCC(Sc1nc2ccsc2c(=O)n1Cc1ccc(C(=O)O)cc1)C(=O)Nc1ccc(C)c(Cl)c1 (stereo unspecified)	-10%	nt	-5%	-18%	-9%	?	?
O=C(C[n+]1cccc2cc(Cl)ccc21)c1ccc2ccccc2c1	nt	nt	nt	nt	nt	-4%	nt
COc1ccccc1CCNC(=O)Cc1c(C)c2ccc(O)cc2oc1=O	4%	nt	nt	-5%	30%	4%	nt
COc1ccc(Nc2nc(N3CCCC3)c3ccccc3n2)cc1	-8%	-20%	-3%	-7%	18%	?	34*
Cc1cc(C)c(S(=O)(=O)/N=C2/C=C(Sc3ncn[nH]3)C(=O)c3ccccc32)cc1C	10µM*	11%	?	?	9%	50µM*	34*
Cc1ccsc1/C=N/NC(=O)C(N)=O	-2%	-5%	-2%	0%	-5%	16µM*	?
Cc1ccccc1C(=O)Nc1cccc(C(=O)Nc2ccccc2C(=O)O)c1	-4%	nt	24%	-2%	-2%	-1%	nt
Cc1sc2ccccc2[n+]1CCC[n+]1c(C)sc2ccccc21	nt	nt	nt	nt	nt	-27%	nt
O=C(OC[C@H]1O[C@](O)(COC(=O)c2cccnc2)[C@@H](OC(=O)c2cccnc2)[C@@H]1OC(=O)c1cccnc1)c1cccnc1	nt	nt	7%	nt	nt	nt	nt
Oc1ccc(/C=N/Nc2ccc(Cl)nn2)c(O)c1O	?	nt	27%	-9%	?	?	38*
CCN=c1scc(C)n1/N=C/c1ccc(O)c(O)c1O	-19%	25µM*	?	-10%	-17%	?	?
CC(=O)O[C@H](C)OC(=O)[C@@H](C)c1ccc(-c2ccccc2)c(F)c1	nt	nt	nt	nt	-8%	nt	nt
CC(CN(C)C)CN1c2ccccc2S(=O)(=O)c2ccccc21 (stereo unspecified)	nt	nt	nt	nt	-7%	nt	nt
COc1ccc(C(=O)Nc2ccccc2C(=O)OCc2cc(=O)n3c4c(sc3n2)CCCC4)cc1	-6%	nt	nt	6%	2%	-7%	nt
Cc1ccc(C)c(Nc2nc3c(S(=O)(=O)c4ccc(Br)cc4)nnn3c3ccsc23)c1	?	nt	nt	-3%	-16%	?	?
N#C/C(=C\c1ccc([N+](=O)[O-])o1)C(=O)Nc1ccc(F)cc1	-24%	i	21%	6%	5%	-19%	48*
COc1ccc(CNC(=O)C2CCN(S(=O)(=O)Cc3ccccc3)CC2)cc1	-2%	nt	nt	-9%	1%	2%	nt
N#CC1=C(N)OC2=C(CC/C2=C\c2ccc(F)cc2)C1c1ccc(F)cc1 (stereo unspecified)	-1%	-12%	1%	nt	nt	nt	nt
SMILES	BLM inh	RECQ1 helicase	APE1 inh	Tb PGK inh	GLS inh	FEN1 inh-1	FEN1 inh-2
Cc1csc(N=Cc2ccc([N+](=O)[O-])o2)n1	nt	nt	nt	-13%	-15%	nt	30*
CCN(Cc1ccccc1)C(=O)c1cc2ccc3cccnc3c2[nH]1	-3%	nt	nt	-1%	-9%	?	nt
C=C1C=C(C(F)F)n2ncc(C(=O)NCc3ccc(F)cc3)c2N1	nt	nt	nt	nt	nt	-5%	nt
CCCCCCCCCCCCCCCCCCN(CCCCCCCCCCCCCCCCCC)c1ccccc1	nt	nt	nt	nt	nt	2%	nt
CCCCCCCOc1ccc(CC(=O)NO)cc1	nt	nt	nt	nt	nt	-1%	nt
CC[n+]1c(/C=C/C=C/N(C(C)=O)c2ccccc2)sc2cc(OC)ccc21	?	-14%	-6%	-13%	3%	50µM*	43*
CC(=O)Nc1ccc(NC(=O)c2cc(-c3ccc(C)c(C)c3O)n[nH]2)cc1	-17%	nt	-4%	-4%	8%	-17%	nt
COc1ccc(N=C2NC(=O)/C(=C/C=C/c3ccccc3)S2)cc1	-2%	17%	2%	-8%	3%	-8%	nt
CCCc1c(C)[nH]c2ccc(C(=O)O)cc2c1=S	-10%	14µM*	22µM*	?	7.1µM*	45µM*	43*
c1ccc(-c2nc(-n3ccnc3)nc(-n3ccnc3)n2)cc1	81%	-7%	9%	-5%	nt	?	43*
NC(=O)c1cc(N2C(=O)C=CC2=O)ccc1Cl	0%	-5%	-5%	-9%	-5%	4%	nt
Cn1c(N)c(C(=O)CSc2nnc(-c3c[nH]c4ccccc34)n2C2CC2)c(=O)[nH]c1=O	nt	nt	?	-17%	0%	20µM*	43*
Cc1ccc(S(=O)(=O)ON2C(=O)c3cccc4cccc(c34)C2=O)cc1	0%	-1%	-1%	nt	-2%	18µM*	38*

Screening results from PubChem BioAssay.
